“And” between values parts separate entries of the source, which are not always exact repeats. Equal entries are not always repeated. The panel holds about 79,000 compounds, 15% with a hit somewhere; the sample as a whole holds those more often. The source made the active and inactive calls. Cut-off read from the data, not from the text of the source: active = growth inhibition above about 70%; inactive = the rest.

These results are taken from PubChem BioAssay (NCI).

The nature of one assay: NCI Yeast Anticancer Drug Screen. Data for the rad50 strain (AID 155).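 Note: 0% = growth of vehicle-only cultures of the same strain.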 The note with it: S. cerevisiae rad50 strain growth inhibition, active compounds read high; at 50.0 µM unless noted. In outline: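 Relative growth inhibition (compound vs vehicle) was measured in yeast with a defined repair-gene alteration.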
As for `CCOC(=O)Nc1ccccc1OCC`, the growth inhibition is -10.6% (inactive).

`ClC(Cl)(Cl)c1ncnc2nc[nH]c12`: the growth inhibition is -15.1% (inactive).

For `CNC(=S)NCOCCOC(C)=O`, the growth inhibition is 6.75% (inactive).

For `NC(Cc1cc(Br)c(Oc2ccc(O)cc2)c(Br)c1)C(=O)O` (stereo not drawn), the growth inhibition was 19.8% (inactive).

For the molecule `O=[N+]([O-])c1ccc(S(=O)(=O)O)cc1`, the growth inhibition was 43.6% (inactive).

Take `CCCSc1nc(C(=O)O)cc(=O)[nH]1`: the growth inhibition is -8.9% (inactive).

Regarding `CC(=O)N(C)c1ccccc1`, the growth inhibition was -19.2% (inactive).

For `O=C(O)c1cc([N+](=O)[O-])c(O)c2ccccc12`, the growth inhibition is 9.15% (inactive).

Turning to `COC(=O)C1=C2C3(O)CC4CC5C3CCC(C)N5C24C2CCCC(OC)C2C1OC(=O)c1ccccc1` (stereo not drawn), the growth inhibition is -2.1% (inactive).

In the case of `CCCC(=O)OCC1OC(n2cc(F)c(=O)[nH]c2=O)CC1OC(=O)CCC` (stereo not drawn), the growth inhibition is 4.1% (inactive).

In the case of `O=[N+]([O-])c1cccc(Br)c1`, the growth inhibition was 25.9% (inactive).

For the molecule `COC(=O)/C=C(/Sc1nc(Cl)c(Cl)nc1N)C(=O)OC` (tested in a mixture with another compound), the growth inhibition was -15.1% (inactive).

With `CC(C)(C)NC(=O)C(Br)c1ccccc1` (stereo not drawn), the growth inhibition was 0.05% (inactive).

Take `C=C1CC2C=CC1C2` (stereo not drawn): the growth inhibition was 3.65% (inactive).

On to `O=S(=O)(O)c1cc(N=[N+]([O-])c2ccc(N=Nc3ccccc3)cc2S(=O)(=O)O)ccc1/C=C/c1ccc(N=[N+]([O-])c2ccc(N=Nc3ccccc3)cc2S(=O)(=O)O)cc1S(=O)(=O)O`, for which the growth inhibition was 28.6% (inactive).

For `CC(C)(C)c1ccc(C(C)(C)C)c(N2C(=O)c3ccc4c5ccc6c7c(ccc(c8ccc(c3c48)C2=O)c75)C(=O)N(c2cc(C(C)(C)C)ccc2C(C)(C)C)C6=O)c1`, the growth inhibition is -15.2% (inactive).

For `CO[C@@H]1C2=CC=CC=C[C@H]2n2c(=O)n(-c3ccccc3)c(=O)n21`, the growth inhibition was -10.2% (inactive).

For the molecule `Nc1nc(N)c2[nH]cnc2n1`, the growth inhibition is 0.6% (inactive) and 18.9% (inactive).

With `CCOC(=O)c1ccc2c(c1)C(=O)c1cc([N+](=O)[O-])ccc1-2`, the growth inhibition is 2.85% (inactive).

With `N#CCCOc1ccc(N)cc1`, the growth inhibition is 0.55% (inactive).

`O=C1NCC2(CCNCC2)N1`: the growth inhibition was -10.3% (inactive).

In the case of `CCCCc1cc(C(=O)OC/C(C)=N/NC(N)=O)c2ccccc2n1`, the growth inhibition was -6.7% (inactive).

In the case of `Nc1cc(C(=O)O)[nH]c(=O)n1`, the growth inhibition is -23.7% (inactive).

On to `O=c1c2ccccc2c(=O)n2n1-c1cccc(c1)CSSCc1cccc-2c1`, for which the growth inhibition is -16.9% (inactive).

For the molecule `O=C(O)COc1ccc(F)cc1F`, the growth inhibition is -22.5% (inactive).

Take `Cc1ccc(S(=O)(=O)c2ccccc2)cc1`: the growth inhibition was -18.4% (inactive) and 23.4% (inactive).

As for `CCCCCCCCCCCC(O)C(C)(C)C` (stereo not drawn), the growth inhibition is 23.7% (inactive).

With `CC1(O)CC(=O)c2c(cc3ccc(-c4c5c(c(O)c6c(O)cccc46)C(=O)CC(C)(O)C5)c(O)c3c2O)C1` (stereo not drawn), the growth inhibition is 54.1% (inactive).

Regarding `N#C/C(=C\c1ccc(Cl)cc1Cl)C(=O)N/N=C/c1ccc(Cl)cc1Cl`, the growth inhibition is 62.8% (inactive).

Take `O=C1C2CCC2C(=O)N1c1ccc2ccccc2c1` (stereo not drawn): the growth inhibition is -38.5% (inactive).

With `Cc1cc(O)c(C)cc1O`, the growth inhibition was 16.1% (inactive).

`C[N+](C)(CCCCCCCCCC[N+](C)(C)CC(=O)c1ccccc1)CC(=O)c1ccccc1`: the growth inhibition was 36.2% (inactive).

With `CCCCN1C(=O)NC(Cc2ccccc2)C1=O` (stereo not drawn), the growth inhibition was -13.2% (inactive).

On to `CCCCCCCCCCCC[N+](C)(C)C(C)Cc1ccccc1` (stereo not drawn), for which the growth inhibition is 99.3% (active).

For the molecule `O=S(=O)(O)c1cc(O)c(S(=O)(=O)O)cc1O`, the growth inhibition is -12.2% (inactive).

As to `CC(C)CC1N=C(NN=C(CCl)CCl)OP1(=O)NCCCCCCNP1(=O)OC(NN=C(CCl)CCl)=NC1CC(C)C` (stereo not drawn), the growth inhibition was 13.4% (inactive).

Take `O=C1CC2c3ccccc3CCN2C2=C1CCC2` (stereo not drawn): the growth inhibition was 13.6% (inactive).

For the molecule `O=Nc1c(S(=O)(=O)O)cc2cc(S(=O)(=O)O)ccc2c1O`, the growth inhibition is 41.9% (inactive).

Turning to `Cc1ccc(S(=O)(=O)NC(CCC(=O)N2CCOCC2)C(=O)O)cc1` (stereo not drawn), the growth inhibition was -18.1% (inactive).

The next assay is described as follows: NCI Yeast Anticancer Drug Screen. Data for the mec2-1 strain (AID 157). Particulars: S. cerevisiae mec2-1 strain, active compounds read high; at 50.0 µM unless noted. The method in brief:
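Vehicle-treated cultures served as reference for growth inhibition of compound-exposed mec2-1 yeast.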
On to `CCOC(=O)Nc1ccccc1OCC`, for which the growth inhibition was 2% (inactive).

As for `ClC(Cl)(Cl)c1ncnc2nc[nH]c12`, the growth inhibition was -11.8% (inactive).

As to `CNC(=S)NCOCCOC(C)=O`, the growth inhibition was 22.1% (inactive).

As to `NC(Cc1cc(Br)c(Oc2ccc(O)cc2)c(Br)c1)C(=O)O` (stereo not drawn), the growth inhibition was 12.8% (inactive).

Turning to `O=[N+]([O-])c1ccc(S(=O)(=O)O)cc1`, the growth inhibition was 25.1% (inactive).

Regarding `CCCSc1nc(C(=O)O)cc(=O)[nH]1`, the growth inhibition was -13.8% (inactive).

As to `CC(=O)N(C)c1ccccc1`, the growth inhibition was -20.9% (inactive).

For `O=C(O)c1cc([N+](=O)[O-])c(O)c2ccccc12`, the growth inhibition was 2.8% (inactive).

In the case of `COC(=O)C1=C2C3(O)CC4CC5C3CCC(C)N5C24C2CCCC(OC)C2C1OC(=O)c1ccccc1` (stereo not drawn), the growth inhibition was -27.1% (inactive).

For `CCCC(=O)OCC1OC(n2cc(F)c(=O)[nH]c2=O)CC1OC(=O)CCC` (stereo not drawn), the growth inhibition was 7.9% (inactive).

On to `O=[N+]([O-])c1cccc(Br)c1`, for which the growth inhibition was 22.8% (inactive).

Take `COC(=O)/C=C(/Sc1nc(Cl)c(Cl)nc1N)C(=O)OC` (tested in a mixture with another compound): the growth inhibition is -6.25% (inactive).

For the molecule `CC(C)(C)NC(=O)C(Br)c1ccccc1` (stereo not drawn), the growth inhibition is 23.1% (inactive).

As for `C=C1CC2C=CC1C2` (stereo not drawn), the growth inhibition was -25.4% (inactive).

Turning to `O=S(=O)(O)c1cc(N=[N+]([O-])c2ccc(N=Nc3ccccc3)cc2S(=O)(=O)O)ccc1/C=C/c1ccc(N=[N+]([O-])c2ccc(N=Nc3ccccc3)cc2S(=O)(=O)O)cc1S(=O)(=O)O`, the growth inhibition was 11.9% (inactive).

`CC(C)(C)c1ccc(C(C)(C)C)c(N2C(=O)c3ccc4c5ccc6c7c(ccc(c8ccc(c3c48)C2=O)c75)C(=O)N(c2cc(C(C)(C)C)ccc2C(C)(C)C)C6=O)c1`: the growth inhibition is -7.9% (inactive).

Turning to `CO[C@@H]1C2=CC=CC=C[C@H]2n2c(=O)n(-c3ccccc3)c(=O)n21`, the growth inhibition was 18.6% (inactive).

With `Nc1nc(N)c2[nH]cnc2n1`, the growth inhibition was -1.5% (inactive) and -3.95% (inactive).

Consider `CCOC(=O)c1ccc2c(c1)C(=O)c1cc([N+](=O)[O-])ccc1-2`, for which the growth inhibition was 13.2% (inactive).

On to `N#CCCOc1ccc(N)cc1`, for which the growth inhibition was -5.2% (inactive).

As to `O=C1NCC2(CCNCC2)N1`, the growth inhibition was 16.7% (inactive).

On to `CCCCc1cc(C(=O)OC/C(C)=N/NC(N)=O)c2ccccc2n1`, for which the growth inhibition is 25.8% (inactive).

For `Nc1cc(C(=O)O)[nH]c(=O)n1`, the growth inhibition was -18.4% (inactive).

As to `O=c1c2ccccc2c(=O)n2n1-c1cccc(c1)CSSCc1cccc-2c1`, the growth inhibition is 2.7% (inactive).

As for `O=C(O)COc1ccc(F)cc1F`, the growth inhibition is -3.05% (inactive).

For `Cc1ccc(S(=O)(=O)c2ccccc2)cc1`, the growth inhibition is -15.6% (inactive) and -0.95% (inactive).

`CCCCCCCCCCCC(O)C(C)(C)C` (stereo not drawn): the growth inhibition was 10.1% (inactive).

Take `CC1(O)CC(=O)c2c(cc3ccc(-c4c5c(c(O)c6c(O)cccc46)C(=O)CC(C)(O)C5)c(O)c3c2O)C1` (stereo not drawn): the growth inhibition was 48.1% (inactive).

On to `N#C/C(=C\c1ccc(Cl)cc1Cl)C(=O)N/N=C/c1ccc(Cl)cc1Cl`, for which the growth inhibition was 37.8% (inactive).

On to `O=C1C2CCC2C(=O)N1c1ccc2ccccc2c1` (stereo not drawn), for which the growth inhibition is -1% (inactive).

Consider `Cc1cc(O)c(C)cc1O`, for which the growth inhibition is 5.5% (inactive).

With `C[N+](C)(CCCCCCCCCC[N+](C)(C)CC(=O)c1ccccc1)CC(=O)c1ccccc1`, the growth inhibition was -7.25% (inactive).

Take `CCCCN1C(=O)NC(Cc2ccccc2)C1=O` (stereo not drawn): the growth inhibition was -1.35% (inactive).

Turning to `CCCCCCCCCCCC[N+](C)(C)C(C)Cc1ccccc1` (stereo not drawn), the growth inhibition is 99.5% (active).

Regarding `O=S(=O)(O)c1cc(O)c(S(=O)(=O)O)cc1O`, the growth inhibition is 13.9% (inactive).

Consider `CC(C)CC1N=C(NN=C(CCl)CCl)OP1(=O)NCCCCCCNP1(=O)OC(NN=C(CCl)CCl)=NC1CC(C)C` (stereo not drawn), for which the growth inhibition was 5.05% (inactive).

`O=C1CC2c3ccccc3CCN2C2=C1CCC2` (stereo not drawn): the growth inhibition is 13.1% (inactive).

As for `O=Nc1c(S(=O)(=O)O)cc2cc(S(=O)(=O)O)ccc2c1O`, the growth inhibition was 0.55% (inactive).

`Cc1ccc(S(=O)(=O)NC(CCC(=O)N2CCOCC2)C(=O)O)cc1` (stereo not drawn): the growth inhibition was -4% (inactive).
